Screens deposited in PubChem by several laboratories.
An excerpt weighted towards active compounds, which were near 3.7% of everything screened.
Mtb betalactam – beta-lactam sensitization of Mtb H37Rv, H37Rv | actives 0.27% (n = 330,000) | M. tuberculosis H37Rv growth with meropenem, percent inhibition | inhibition, % at 25 µM; call rule not given here;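 note: growth measured after seven days incubation then overnight dye step; 0% = bacteria only wells and 100% = bacteria with antibiotic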
Rv3671c protease – Rv3671c serine protease inhibitors, primary screen, biochemical, fluorescence polarization, M. tuberculosis H37Rv. P9WHR9. inhibition, % at 5.96 µM. actives 0.048% (n = 320,000); in the data active = inhibition above about 38%;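 note: extracellular domain of Rv3671c used as enzyme; 0% = enzyme with DMSO and 100% = no enzyme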
Target sequence (P9WHR9 whole entry, looked up, the tested form may be a part): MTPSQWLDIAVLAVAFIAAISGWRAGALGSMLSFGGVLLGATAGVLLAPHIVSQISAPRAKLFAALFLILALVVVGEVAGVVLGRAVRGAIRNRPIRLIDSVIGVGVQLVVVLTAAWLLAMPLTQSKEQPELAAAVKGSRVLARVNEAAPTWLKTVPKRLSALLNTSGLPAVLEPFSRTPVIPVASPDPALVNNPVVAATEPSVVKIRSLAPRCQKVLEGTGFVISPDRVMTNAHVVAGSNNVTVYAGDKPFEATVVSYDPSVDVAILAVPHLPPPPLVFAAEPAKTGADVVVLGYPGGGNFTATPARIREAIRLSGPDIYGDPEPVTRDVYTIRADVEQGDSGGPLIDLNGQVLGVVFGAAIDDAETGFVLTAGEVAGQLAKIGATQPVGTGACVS
GDH-TPI counter-1 – GDH-TPI coupling enzyme inhibitors, primary screen, artefact control for M. tuberculosis FBA inhibitor project, biochemical, absorbance, full deck; GDH-TPI coupled enzyme counterscreen, NADH absorbance; inhibition, % at 4.8 µM; actives 1.2% (n = 360,000); AID 588335, 2011; in the data active = inhibition above about 30%;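 note: 0% = DMSO wells and 100% = wells lacking the enzyme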
FBA Mtb inh – Mtb FBA enzyme inhibitors, primary screen, biochemical, fluorescence, strain H37Rv | Fructose-bisphosphate aldolase (Mycobacterium tuberculosis (strain ATCC 25618 / H37Rv)), … | purified M. tuberculosis FBA, fluorescence read-out | inhibition, % at 1 µM | actives 2.3% (n = 360,000) | AID 588726, 2011;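 note: 0% = vehicle and 100% = reference inhibitor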
Mtb UGM inh – M. tuberculosis UGM enzyme inhibitors, primary screen, biochemical, fluorescence polarization, single point | purified UGM, fluorescence polarization probe displacement | UDP-galactopyranose mutase (Mycobacterium tuberculosis (strain ATCC 25618 / H37Rv)), … | AID 504406, 2011 | actives 0.06% (n = 320,000) | inhibition, % at 10 µM; in the data active = inhibition above about 10%, passing the limit was not always enough; inconclusive = no clear call, values can overlap the other calls
FadD28 binding – inhibitors of FadD28 bisubstrate probe binding, primary screen, biochemical, fluorescence polarization, single point | Mycobacterium tuberculosis FadD28 fatty-acid-AMP ligase | inhibition, % at 12.5 µM | actives 0.22% (n = 360,000); in the data active = inhibition above about 8.5%, passing the limit was not always enough; inconclusive = no clear call, values can overlap the other calls
Mtb FBA inh conf – M. tuberculosis aldolase blockers, biochemical, fluorescence, strain H37Rv, confirmation; purified M. tuberculosis FBA, fluorescence read-out; actives 78% (n = 5,600); shares compounds with FBA Mtb inh; AID 651616, 2012; inhibition, % at 1 µM;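 note: 0% = vehicle wells and 100% = reference inhibitor wells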
GDH-TPI counter-2 – GDH-TPI coupling enzyme inhibitors, artefact control for M. tuberculosis FBA inhibitor project, biochemical, fluorescence, high throughput | shares compounds with FBA Mtb inh | GDH-TPI coupled enzyme counterscreen | inhibition, % at 1 µM | actives 81% (n = 5,600) | AID 652141, 2013; in the data active = inhibition above about 10%
The depositor's hits bear a star. Cut-off read from the data, not from the text of the source, unless noted: active = inhibition above about 27%; inactive = the rest.

How did COCCN(C(=O)CSc1n[nH]c(-c2ccccc2)n1)c1c(N)n(Cc2ccccc2)c(=O)[nH]c1=O do in these assays?
Mtb betalactam: -8; Rv3671c protease: -8; GDH-TPI counter-1: -1; FBA Mtb inh: -2; Mtb UGM inh: 2; FadD28 binding: -1

Results for Cn1c(=O)c2c(nc(NCc3ccc4c(c3)OCO4)n2C)n(C)c1=O ?
Mtb betalactam: 6; Rv3671c protease: 0; GDH-TPI counter-1: 3; FBA Mtb inh: 0; Mtb UGM inh: 0; FadD28 binding: -2

How did Cc1cccc(S(=O)C(c2ccccc2)c2ccccc2)c1 (stereo unspecified) do in these assays?
GDH-TPI counter-1: 2; FBA Mtb inh: -1; FadD28 binding: 0

How did CCOCCCNC(=O)c1cc2c(-c3ccc(Cl)cc3)nn(C)c2s1 do in these assays?
Mtb betalactam: 13; Rv3671c protease: -51; GDH-TPI counter-1: 12; FBA Mtb inh: 63*; Mtb UGM inh: -2; FadD28 binding: -14; Mtb FBA inh conf: 71*; GDH-TPI counter-2: 55*

What do the screens show for `COc1cc(C=Nc2ccccc2C(=O)Nc2ccccc2)cc(OC)c1OC`?
Mtb betalactam: 0; Rv3671c protease: 0; GDH-TPI counter-1: 6; FBA Mtb inh: 51*; Mtb UGM inh: -3; FadD28 binding: -1; Mtb FBA inh conf: active; GDH-TPI counter-2: active

How did COc1ccc(-c2cc(=Nc3ccc(C)cc3)c3ccccc3o2)cc1 do in these assays?
Rv3671c protease: -19; GDH-TPI counter-1: 21; FBA Mtb inh: 29*; Mtb UGM inh: 0; FadD28 binding: 0; Mtb FBA inh conf: 108*; GDH-TPI counter-2: 77*

How did CCOc1cc(CN2CCC(N3CCC(C(=O)NC4CC4)CC3)CC2)ccc1O do in these assays?
GDH-TPI counter-1: 4; FBA Mtb inh: -6; FadD28 binding: -2

What do the screens show for `Cc1ccc(CNC(=O)CN(C(=O)C2(C)CC(=O)N=C3C=CC=CN32)c2ccccc2F)cc1` (stereo unspecified)?
Mtb betalactam: -2; Rv3671c protease: -11; GDH-TPI counter-1: 3; FBA Mtb inh: 82*; Mtb UGM inh: 0; FadD28 binding: -5; Mtb FBA inh conf: 77*; GDH-TPI counter-2: 53*

Results for Cc1ccc(/C=N/NC(=O)c2cc3c(ccc4ccccc43)o2)o1 ?
GDH-TPI counter-1: 22; FBA Mtb inh: 5; FadD28 binding: -2

How did COc1cccc(NC(=S)N2CCC(c3ccc(C)cc3)C2)c1 (stereo unspecified) do in these assays?
Mtb betalactam: 5; Rv3671c protease: 3; GDH-TPI counter-1: 7; FBA Mtb inh: 0; Mtb UGM inh: -1; FadD28 binding: 1

How did COCCn1c(=N)c(S(=O)(=O)c2ccc(F)cc2)cc2c(=O)n3cccc(C)c3nc21 do in these assays?
Mtb betalactam: -4; Rv3671c protease: -1; GDH-TPI counter-1: -13; FBA Mtb inh: -3; Mtb UGM inh: -2; FadD28 binding: -4

Results for CC(C)CC1NC(=O)C(CC(C)C)N(CO)C1=O (stereo unspecified) ?
GDH-TPI counter-1: 10; FBA Mtb inh: 1; FadD28 binding: -1

Results for CN(C)c1ccc(NC(=O)c2cc3c(=O)n4ccccc4nc3n2C)cc1 ?
Mtb betalactam: -4; Rv3671c protease: -2; GDH-TPI counter-1: 23; FBA Mtb inh: 5; Mtb UGM inh: 2; FadD28 binding: -1

How did CC(=O)NC1=CC(=C[N+](=O)[O-])C=C1O do in these assays?
GDH-TPI counter-1: 11; FBA Mtb inh: -9; FadD28 binding: -2

Results for CCOC(=O)/C(=C/c1ccc(OC(=O)c2ccncc2)cc1)C(C)=O ?
Mtb betalactam: 2; Rv3671c protease: 4; GDH-TPI counter-1: 7; FBA Mtb inh: -2; Mtb UGM inh: 2; FadD28 binding: -3

What do the screens show for `C[C@@H]1CN([C@@H](C)CO)S(=O)(=O)c2ccc(Br)cc2O[C@@H]1CN(C)Cc1cccnc1`?
GDH-TPI counter-1: -5; FBA Mtb inh: -1; FadD28 binding: -4

What do the screens show for `Cc1cccc(NC(=O)CNC(=O)COC(=O)C2CC2C)c1C` (stereo unspecified)?
Mtb betalactam: -8; Rv3671c protease: 7; GDH-TPI counter-1: -2; FBA Mtb inh: 30*; Mtb UGM inh: 1; FadD28 binding: 0; Mtb FBA inh conf: 2; GDH-TPI counter-2: -2

How did Cn1nc(-c2ccc(Cl)cc2)c2cc(C(=O)NCCCN3CCOCC3)sc21 do in these assays?
Mtb betalactam: 11; Rv3671c protease: -9; GDH-TPI counter-1: 16; FBA Mtb inh: 29*; Mtb UGM inh: 1; FadD28 binding: -14; Mtb FBA inh conf: 67*; GDH-TPI counter-2: 56*

How did CCOCCCNC(=O)c1cc2cc3cc(OC)ccc3nc2o1 do in these assays?
Mtb betalactam: -1; Rv3671c protease: -6; GDH-TPI counter-1: 2; FBA Mtb inh: 110*; Mtb UGM inh: 1; FadD28 binding: -4; Mtb FBA inh conf: 91*; GDH-TPI counter-2: 66*

Results for O=C(COc1ccc2ccc(=O)oc2c1)NC1CCCCC1 ?
Mtb betalactam: 3; Rv3671c protease: 3; GDH-TPI counter-1: 32*; FBA Mtb inh: 32*; Mtb UGM inh: 0; FadD28 binding: -1; Mtb FBA inh conf: 105*; GDH-TPI counter-2: 74*

What do the screens show for `CCOC(=O)c1cnn2c(C)cc(-c3ccccc3)nc12`?
Mtb betalactam: -1; Rv3671c protease: -6; GDH-TPI counter-1: 17; FBA Mtb inh: 54*; Mtb UGM inh: -1; FadD28 binding: -2; Mtb FBA inh conf: active; GDH-TPI counter-2: active

Results for CCN(CC)C(=O)[C@H]1CC(CC(=O)NCCCn2ccnc2)C(=O)N2CCc3c([nH]c4ccc(OC)cc34)[C@]12C (stereo partly specified) ?
GDH-TPI counter-1: 7; FBA Mtb inh: -1; FadD28 binding: -1
